SMILES strings stand for the structures. Several values for one entry are separate records, joined by “and”; a condition that tells them apart may be missing. Equal values may be shown once.

A short description of the assay: probe aNOTCH3 binding on compound microarray – biochemical, small-molecule microarray, 635/667 nm fluorescence, primary screen (AID 1120).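 Also: probe is a biotin-tagged antibody raised against NOTCH3 rather than NOTCH3 protein; score merges spot fluorescence near 667 nm with spot signal to noise.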 To be noted: higher = more signal.
In the case of `C=CCN(C(=O)C(c1cccs1)N(C(=O)/C=C\C(=O)O)c1ccc(CCO)cc1)c1ccc(OC)cc1` (configuration not stated), the composite z-score is -0.299 and -0.451.

Consider `CO[C@@H]1COC(=O)CC=C[C@H](C)COC(=O)[C@H](C)NC(=O)CC=C[C@H]1C`, for which the composite z-score is -0.1.

Regarding `CCOC(=O)c1ccc(NC(=O)O[C@H]2[C@H](OC(=O)Nc3ccccc3)[C@@H](OC(=O)Nc3ccccc3)[C@@H](OC)O[C@@H]2CO)cc1`, the composite z-score was 0.228 and 0.318.

As to `COC(=O)C1=C(C)N(Cc2ccccc2)C2=C(C(=O)c3ccccc3)[C@H](c3ccccc3)[C@@](O)(C(=O)OC)C(=O)N2[C@@H]1c1ccccc1`, the composite z-score was 0.177 and -0.0265.

Regarding `C[C@@]1([C@@H](NC(=O)Cc2ccccc2)c2ccc(-c3ccccc3)cc2)C[C@H]1C1CCCCC1`, the composite z-score is 0.767 and 1.49 and -0.137.

For `CC(CO)N1C(=O)[C@@H]2C3C(=O)OCCC=C[C@H]3OC23C=CCN(CCN2CCOCC2)C(=O)[C@@H]13` (some centres not stated), the composite z-score is -0.225 and 0.604.

In the case of `C=C[C@H](C)[C@H](O)c1ccc(O)c2ccccc12`, the composite z-score was -0.36 and -0.229.

As to `C=CCN(CCCC)C(=O)C(c1cccs1)N(C(=O)/C=C\C(=O)O)c1c(Cl)cccc1CO` (configuration not stated), the composite z-score is -0.589 and -0.431.

With `C#CCCCON=C1C[C@@H](O)[C@@H](O)[C@@H]2[C@@H]3C(=O)N(C4CCCCC4)C(=O)[C@@H]3CC[C@H]12`, the composite z-score was -0.0006.

In turn, `Cc1ccc(S(=O)(=O)N[C@H]2COC(=O)[C@@H](C)COC(=O)[C@H](C)NC(=O)CC=C[C@H]2C)cc1` had a composite z-score of -0.0931.

Take `C=CCN(C(=O)C1N(CCOCCO)C(=O)C2C(C(=O)O)C3C=CC21O3)C(C)(C)C` (configuration not stated): the composite z-score is -0.465 and -0.469.

Consider `C=CCN(CCCC)C(=O)C1N(CCOCCO)C(=O)C2C(C(=O)O)C3C=CC21O3` (configuration not stated), for which the composite z-score was -0.372 and -0.457.

Turning to `COc1ccc(COC(=O)NN=C2C[C@@H](O)[C@@H](O)[C@@H]3[C@@H]4C(=O)N(C(C)(C)C)C(=O)[C@@H]4CC[C@H]23)cc1`, the composite z-score was -0.194.

In the case of `COC(=O)C1=C2N(Cc3ccccc3)C(C)=C(C(=O)OC)[C@@H](c3ccccc3)N2C(=O)[C@](O)(C(=O)OC)C1`, the composite z-score is 0.0349 and -0.063.

Turning to `C[N+](C)(C)CCCCNC(=O)[C@@H]1C[C@@H]2C(=O)N[C@@H](CCCC[N+](C)(C)C)C(=O)N2[C@@H]1c1cccc(OCCO)c1`, the composite z-score was 0.197 and 0.129.

With `C[C@@H]1CC[C@H]2C(=O)N3[C@@H](CC[C@@H](C)[C@@H]3c3ccc(-c4ccco4)cc3)C(=O)N2[C@H]1c1ccc(-c2ccco2)cc1`, the composite z-score is 0.116 and 0.385.

In the case of `C=CCN(Cc1ccccc1)C(=O)C1N(c2ccc(CCO)cc2)C(=O)C2C(C(=O)O)C3C=CC21O3` (configuration not stated), the composite z-score is -0.393 and -0.575.

As to `CC(C)N1CC=CC23O[C@@H]4C=CCCOC(=O)C4[C@H]2C(=O)N(C(C)CO)[C@@H]3C1=O` (some centres not stated), the composite z-score was -0.222 and -0.215.

The compound `CC(C)C(=O)N[C@@H]1CCCN1C(=O)C=Cc1ccccc1` showed a composite z-score of 0.0271.

Regarding `CO[C@@H]1COC(=O)[C@H](Cc2ccccc2)NC(=O)CC=C[C@@H](C)[C@H](OC)COC(=O)[C@@H](C)NC(=O)CC=C[C@H]1C`, the composite z-score is 0.0522 and -0.023.

In the case of `COC(=O)[C@@]1(Cc2ccc(OC)cc2)[C@H]2c3cc(C(=O)N(C)C)n(Cc4ccc(O)c(OC)c4)c3C[C@H]2CN1C(=O)c1ccccc1`, the composite z-score was 0.359 and 0.68.

Consider `C=CCN(CCCCC)C(=O)C1N(CCCCCCO)C(=O)C2C(C(=O)O)C3C=CC21O3` (configuration not stated), for which the composite z-score is -0.374 and -0.327.

As to `O=c1n(-c2ccccc2)c(=O)n2n1CC[C@@H]1C(=NOC[C@@H](O)COCc3ccco3)[C@H]3O[C@H]3[C@@H](O)[C@@H]12`, the composite z-score is -0.173 and -0.268.

Compound `CCOC(=O)NN=C1C[C@@H](O)[C@@H](O)[C@@H]2[C@@H]3C(=O)N(Cc4ccc5c(c4)OCO5)C(=O)[C@@H]3CC[C@@H]12` had a composite z-score of -0.141.

Regarding `CCCCCN1CC=CC23O[C@@H]4C=CCCOC(=O)C4[C@H]2C(=O)N(C(C)CO)[C@@H]3C1=O` (some centres not stated), the composite z-score is -0.536 and -0.0416.

Take `C=C[C@H](OC)[C@@H](O)c1ccc(OCCO)cc1`: the composite z-score was -0.437 and -0.465.

Turning to `CCCCN1CC=CC23O[C@@H]4C=CCCOC(=O)C4[C@H]2C(=O)N(C(C)CO)[C@@H]3C1=O` (some centres not stated), the composite z-score is -0.222 and -0.0647.

On to `C=CCN(CCCCC)C(=O)C1N(CCOCCO)C(=O)C2C(C(=O)O)C3C=CC21O3` (configuration not stated), for which the composite z-score is -0.496 and -0.461.

`C=CCN(CCCCC)C(=O)C(c1cccs1)N(C(=O)/C=C\C(=O)O)c1ccc(CCO)cc1` (configuration not stated): the composite z-score is -0.499 and -0.508.

As for `O=C1NC(=O)C2C1C=CC(C(O)c1ccc([N+](=O)[O-])cc1)N2Nc1ccc(Cl)cc1Cl` (configuration not stated), the composite z-score was 0.0597 and 0.133.

For `COC(=O)[C@@]1(Cc2ccccc2)[C@H]2c3cc(C(=O)N(C)C)n(C[C@H](O)CO)c3C[C@H]2CN1C(=O)c1ccccc1`, the composite z-score is 0.0208 and 0.52.

On to `CO[C@H]1COC(=O)CC=C[C@@H](C)COC(=O)[C@H](CCSC)NC(=O)CC=C[C@@H]1C`, for which the composite z-score is 0.0311 and -0.0043.
